Assay outcomes: PubChem BioAssay, National Center for Advancing Translational Sciences (NCATS)
The list is not random: actives were taken first. Their share in the collection is about 21%.
Shiga inhibitor: A qHTS for Small Molecule Inhibitors of Shiga Toxin | Vero cells, Shiga toxin protein synthesis inhibition reporter | 290,000 compounds, 9.2% hits | inhibition, % at 38.7 µM; in the data active = inhibition mostly above about 28%, no sharp cut-off; inactive = mostly below about 43%; note: 0% is about no effect
Pf growth 96h: Primary qHTS for delayed death inhibitors of the malarial parasite plastid, 96 hour incubation | Potency, µM (series often up to 28.7 µM), for the others: at the highest dose activity change, negative = inhibition, most hits filed as inhibitors | AID 504834, 2011 | P. falciparum luciferase reporter growth, 96 h | 320,000 compounds, 6.9% hits; active = well fitted inhibition curve with a large enough effect; inconclusive = small, poorly fitted or top-dose-only effect, or another doubt; inactive = no such curve, though single readings can be large or run the other way; note: potency is the fitted concentration of half-maximal effect; % is set by controls: 0 for no effect and ±100 for the full control effect
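Readout is luminescence from an integrated firefly luciferase in P. falciparum. Red cells, 2% hematocrit and 0.05% parasitemia final, were cultured with compound through two parasite generations (96 hours) at 37 C, 5% CO2.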
SARS PLpro yeast: qHTS of Yeast-based Assay for SARS-CoV PLP | Potency, µM (doses to about 32.9 µM), for inactives: at the highest dose activity, positive = growth rescue, hits mostly activators | AID 485353, 2010 | 330,000 compounds, 0.19% hits | S. cerevisiae expressing SARS-CoV PLpro, growth rescue; note: potency is the fitted concentration of half-maximal effect; 0% is about no effect; nearly all actives have a fitted effect of over 55% in size
Cycloheximide cs: Cycloheximide Counterscreen for Small Molecule Inhibitors of Shiga Toxin | AID 2314, 2010 | 300,000 compounds, 12% hits | max response, % | cell reporter, cycloheximide protein synthesis inhibition counterscreen; in the data active = max response mostly above about 13%, no sharp cut-off; inactive = mostly below about 14%; note: read at 38.3 µM for the half of the compounds with a filed dose; 0% is about no effect
NS1 function inh: qHTS Assay for Inhibitors of Influenza NS1 Protein Function. 270,000 compounds, 0.4% hits. Potency, µM (top dose mostly 46.1 µM), for inactives: at the highest dose activity, positive = more growth; note: potency is the fitted concentration of half-maximal effect; actives are rising curves; nearly all actives have a fitted effect of over 50% in size
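OD600 was taken as the measure of yeast growth restored by compound in an NS1-expressing S. cerevisiae strain. Cells had been washed out of glucose medium and diluted 1:100 into galactose -URA medium, pH 6.0.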
Pf growth 48h: Primary qHTS for delayed death inhibitors of the malarial parasite plastid, 48 hour incubation. P. falciparum luciferase growth in erythrocytes, 48 h. Potency, µM (top dose mostly 28.7 µM), for the others: top-dose activity change, negative = inhibition, most hits filed as inhibitors. 310,000 compounds, 5.9% hits; active = well fitted inhibition curve with a large enough effect; inconclusive = small, poorly fitted or top-dose-only effect, or another doubt; inactive = no such curve, though single readings can be large or run the other way; note: potency is the fitted concentration of half-maximal effect; % is set by controls: 0 for no effect and ±100 for the full control effect
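Erythrocytes infected with P. falciparum carrying an integrated firefly luciferase reporter (2% hematocrit, 0.1% parasitemia final) were exposed to compounds in RPMI 1640 with 0.5% Albumax at 37 C, 5% CO2. Growth inhibition was scored as reduced luminescence.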
An asterisk follows results filed as active; ? = inconclusive; · = no result shown; [ ] = another dose, or the depositor's remark. Unless noted, calls come from the whole dose curve.

SMILES	Shiga inhibitor	Pf growth 96h	SARS PLpro yeast	Cycloheximide cs	NS1 function inh	Pf growth 48h
CCOC(=O)C1=C(COC(=O)c2ncc(Cl)c(Cl)c2Cl)NC(=O)NC1C (stereo not drawn)	·	1%	·	·	·	2%
COc1ccc(NC(=O)C2CC(c3cccc(Br)c3)=NO2)cc1OC (stereo not drawn)	·	10µM*	2%	-1	-1%	-1%
O=C(Cn1cnc([N+](=O)[O-])c1)NCc1ccc(F)cc1	-9	6.6µM*	-4%	-3	3%	1%
O=C(Nc1ccccc1N1CCCC1)c1ccc(Cl)cc1Cl	28	-2%	-1%	-2	-9%	0%
Cc1ccc(NC(=O)CN2CCCC2c2cccn2C)cc1C (stereo not drawn)	·	·	-1%	·	·	·
COc1cccc(CN2CCN(Cc3nc(-c4cccc(F)c4F)oc3C)CC2=O)c1	4	?	0%	-2	-7%	13µM*
S=C(Nc1cccc(Cl)c1)NC1CCCCC1	69	2%	?	12	-101%	?
O=C(Nc1ccccc1Br)C1CCC(=O)N1Cc1ccccc1Cl (stereo not drawn)	-13	3%	6%	8	16%	-3%
COc1ccc(C(=O)NC(=S)NCc2cccnc2)cc1[N+](=O)[O-]	3	?	2%	-2	15%	-1%
C[N+](C)(C)Cc1ccccc1	-9	1µM*	1%	-1	-5%	?
C/C(CC(=O)N1CCN(C=O)CC1)=N\NC(=O)c1ccc([N+](=O)[O-])cc1	64	104%	1%	20*	-32%	-26%
O=C(CC(=O)c1ccccc1)Nc1ccc(Cl)cc1	80*	23%	-6%	36*	-3%	34%
CC1CCC(NC(=O)CN2C(=O)c3ccccc3S2(=O)=O)CC1 (stereo not drawn)	·	·	-1%	·	·	·
COCCN(Cc1cc2ccc(C)c(C)c2nc1Cl)C(=O)N1CCOCC1	-14	44%	0%	3	-10%	?
NC(=O)CSc1oc(-c2ccco2)nc1S(=O)(=O)c1ccccc1	-5	?	3%	5	18%	?
CCOc1ccc(NC(=O)CSc2nnc(C34CC5CC(CC(C5)C3)C4)n2C)cc1	-11	-12%	14%	-2	-8%	·
O=C(Nc1nc(-c2ccccn2)cs1)c1ccco1	89*	?	1%	54*	·	?
Cc1ccc2nc(N3CCN(C(=O)c4ccco4)CC3)c3nncn3c2c1	24	?	-5%	1	5%	-23%
CN(Cc1ccno1)Cc1cn(Cc2ccccc2)nc1-c1ccc2c(c1)OCO2	13	14%	0%	8	3%	?
Fc1ccc(CNc2ccc(CNc3ncn[nH]3)cc2)cc1	26	2%[5.75 µM]	-2%	22*	-5%	67%
CC1(C(=O)OCC(=O)c2c[nH]c3ccccc23)CC1(Cl)Cl (stereo not drawn)	85*	11%	-21%	53*	-108%	·
Cc1cc(N2CCN(c3ccc([N+](=O)[O-])c4cccnc34)CC2)c2ccccc2n1	-5	7.4µM*	5%	-3	13%	-18%
Cc1ccc(C2N(c3cccc(Cl)c3)C(=O)N3CCCN23)cc1 (stereo not drawn)	-4	?	0%	3	-4%	?
CC(=O)Cc1nsc(NC(=O)c2ccc(-c3ccc(F)cc3)o2)n1	13	?	0%	16*	0%	2%
O=C(Nc1ccc(F)c(F)c1)c1oc2ccccc2c1NC(=O)C1CCCO1 (stereo not drawn)	13	?	1%	13	·	15%
SMILES	Shiga inhibitor	Pf growth 96h	SARS PLpro yeast	Cycloheximide cs	NS1 function inh	Pf growth 48h
COc1ccc2[nH]c(S(=O)Cc3ncc(C)c(OC)c3C)nc2c1 (stereo not drawn)	4	5.9µM*	-12%	9	-94%	·
Cc1cc(C(=O)CSc2cccc[n+]2[O-])c(C)n1-c1ccc(OC(F)F)cc1	59*	?	-3%	54*	-156%	-29%
O=C1c2ccccc2C(=O)N1CCc1c[nH]c2ccccc12	95*	0%	-1%	48*	-6%	88%
COc1cc(OC)cc(-c2nnc3n2N=C(c2ccccc2OC)CS3)c1	-7	·	·	-2	·	·
CS(=O)(=O)N(CC(=O)NCCSCc1cccc(Cl)c1)c1ccccc1F	·	25%	0%	2	-18%	-24%
COCCN1C(=O)N[C@@H](c2ccccc2)C(C(C)=O)=C1C	-12	?	-1%	-1	-6%	-15%
CN(Cc1ccon1)Cc1cn[nH]c1-c1ccc(-c2ccccc2)cc1	24	-19%	-1%	30*	0%	196%
CCN(CC(=O)Nc1ccc(NC(C)=O)cc1)C(=O)/C=C/c1ccc(S(=O)(=O)N2CCCCCC2)cc1	-11	4.7µM*	4%	-3	-1%	3.3µM*
O=c1[nH]c(S)nc2sc3c(c12)CCCC3	-11	22%[1.15 µM]	1%	6	11%	18%
Cc1cccc(C(=O)N/C(=C\c2ccc(C)o2)C(=O)O)c1	6	?	-1%	-3	6%	0%
CCCc1c(C(=O)N/N=C(\C)CCc2ccccc2)nnn1-c1nonc1N	-6	8%	-2%	4	-9%	33%
O=C(c1cc2ccccc2oc1=O)N(Cc1ccccc1)CC1CCCO1 (stereo not drawn)	16	?	13%	6	5%	?
CCc1ccc(N(CC(=O)NCc2ccc3c(c2)OCO3)C(=O)c2csnn2)cc1	16	4%	20%	2	11%	-4%
COC(=O)c1[nH]c2c(c1C)C(=O)CC(c1cc(OC)c(OC)c(OC)c1)C2 (stereo not drawn)	14	-17%	0%	-3	-1%	?
O=C(Nc1ccccc1Cl)C(=O)c1cn(CC(=O)N2CCOCC2)c2ccccc12	46*	12µM*	-1%	59*	5%	139%
Brc1ccc(CNc2ccc3ncccc3c2)cc1	42*	0%	-11%	30*	-57%	136%
CN(C)S(=O)(=O)N1CCCC(C(=O)c2ccc(-c3ccccc3)c(F)c2)C1 (stereo not drawn)	35*	26%	-2%	15*	-10%	?
Cc1cccc(OCCCC(=O)NNC(=O)c2ccncc2)c1	·	1%	-3%	·	·	28%
Cc1cc(C(=O)COC(=O)c2ccc(N)c([N+](=O)[O-])c2)c(C)n1-c1ccc2c(c1)OCO2	13	4.7µM*	6%	2	19%	13µM*
COc1ccc2c(c1)NC(C)(C)C=C2C	-10	-19%	-4%	-1	·	?
